Compound activity: PubChem, National Center for Advancing Translational Sciences (NCATS)
Compounds with a hit are over-represented: about 12% of the library has one in this group of screens.
ALDH1A1 inh = inhibitors of human aldehyde dehydrogenase 1A1; AID 1030; 220,000 tested, 7.3% active; Purified ALDH1A1, NADH fluorescence, propionaldehyde substrate; Potency, µM (titrated, usually from 75.3 µM), inactives show at the highest dose activity, negative = inhibition, most hits filed as inhibitors; active = well fitted inhibition curve with a large enough effect, not every such curve was filed as active; inconclusive = small, poorly fitted or top-dose-only effect, or another doubt; inactive = no such curve, though single readings can be large or run the other way;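 also: plate controls were no enzyme wells and a reference inhibitor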
RORg inh = ROR gamma (mouse) transcription inhibition | Drosophila S2 Gal4-RORgamma UAS-luciferase reporter, 20 h | Potency, µM (doses to about 53.6 µM), for inactives: at the highest dose activity change, negative = inhibition, usual class: inhibitors | 310,000 tested, 5.4% active; also: nearly all actives have a fitted effect of over 60% in size
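Drosophila S2 cells stably expressing Gal4-DBD/mouse RORγ fusion under metallothionein promoter plus UAS-luciferase; compound 1 h, then 700 uM CuSO4 induction for 20 h at ambient temperature; inhibition read as reduced luminescence.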
PLK1 PBD block = inhibitors of human PLK1 polo-box domain binding; Plk1 PBD binding of FITC phosphopeptide, fluorescence polarization; P53350; Potency, µM, inactives show max response, negative = inhibition, most hits filed as inhibitors; 360,000 tested, 2.8% active; also: series mostly up to about 57 µM; nearly all actives have a fitted effect of over 65% in size
Target sequence (P53350 whole entry, looked up, the tested form may be a part): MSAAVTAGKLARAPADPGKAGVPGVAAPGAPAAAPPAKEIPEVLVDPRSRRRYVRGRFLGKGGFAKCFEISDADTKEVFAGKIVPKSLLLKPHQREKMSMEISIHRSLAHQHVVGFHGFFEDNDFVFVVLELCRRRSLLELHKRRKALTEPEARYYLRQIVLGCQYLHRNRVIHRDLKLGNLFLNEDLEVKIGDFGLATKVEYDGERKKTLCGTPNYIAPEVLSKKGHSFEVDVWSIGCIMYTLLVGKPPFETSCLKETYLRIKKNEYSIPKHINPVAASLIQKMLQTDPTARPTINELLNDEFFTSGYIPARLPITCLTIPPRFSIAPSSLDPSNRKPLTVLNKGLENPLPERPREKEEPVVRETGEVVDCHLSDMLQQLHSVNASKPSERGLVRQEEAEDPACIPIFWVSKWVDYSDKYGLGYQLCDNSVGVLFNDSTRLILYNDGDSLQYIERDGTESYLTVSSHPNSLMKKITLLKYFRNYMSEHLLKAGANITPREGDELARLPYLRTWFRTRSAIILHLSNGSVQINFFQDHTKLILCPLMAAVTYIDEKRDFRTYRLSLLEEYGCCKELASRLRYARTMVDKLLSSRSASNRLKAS
Gal4-VP16 FLuc = counter-screen for ROR gamma inhibitors: Gal4-VP16 reporter. Drosophila S2 Gal4-VP16 UAS-luciferase, luminescence, 20 h. Potency, µM (highest dose often 53.6 µM), for inactives: at the top dose activity, negative = inhibition, most hits filed as inhibitors. 310,000 tested, 3.5% active. AID 2546;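 also: Gal4-VP16 expression switched on by copper sulfate through the metallothionein promoter; nearly all actives have a fitted effect of over 50% in size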
Sfp PPTase inh = blocks B. subtilis Sfp PPTase activity | Q9F4F7 | Biochemical Sfp PPTase activity, qHTS | Potency, µM, for the others: largest response in the series, negative = inhibition, hits mostly inhibitors | 310,000 tested, 3.5% active;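 also: the enzyme is Sfp with the accession as filed and its product quenches rhodamine fluorescence; 0% = enzyme reaction without inhibitor and -100% = no enzyme wells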
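Buffer: 50 mM Hepes-Na pH 7.6, 10 mM MgCl2, 0.01% Nonidet P-40, 0.01% BSA. Enzyme 15 nM, pre-exposed to compound 15 min; substrates then added and fluorescence change tracked over 30 min.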
The depositor's hits bear a star; ? = inconclusive; · = not tested or not shown; [ ] = remark or other dose. Unless noted, calls follow the shape of the dose curve; as a rule, active = well fitted curve in the direction sought with a large enough effect; inconclusive = small, poorly fitted or top-dose-only effect, or another doubt; inactive = no such curve, though single readings can be large; an effect the other way counts as inactive or inconclusive. Unless noted, % is scaled to controls: 0 for no effect and ±100 for the full control effect; potency is read from the fitted curve at half-maximal effect.

SMILES | ALDH1A1 inh | RORg inh | PLK1 PBD block | Gal4-VP16 FLuc | Sfp PPTase inh
Cn1c(/C=N/Nc2nc3ccccc3[nH]2)nc2ccccc21 | 0.0% | 4.47µM* | -8.5% | 12.6µM* | -7.6%
O=C(O/N=C\c1ccc(N2CCCCC2)c([N+](=O)[O-])c1)c1cccc(Cl)c1 | ? | -8.2% | -1.0% | -4.6% | -2.2%
CCc1nc(N2CCN(C(=O)CCl)CC2)c2c3c(sc2n1)CC(C)CC3 (configuration not stated) | · | 15.8µM* | -4.6% | ? | -24.8%
Cc1cc(C)nc(NC(=O)CSc2ccccn2)n1 | 10µM* | -20.6% | -12.5% | -9.5% | 18.1%
COc1ccccc1N1CC(C(=O)OC(C)C(=O)Nc2ccc(F)cc2)CC1=O (configuration not stated) | · | · | -7.3% | · | ·
O=C1NC(=O)/C(=C/c2cc3c(cc2Br)OCO3)S1 | · | 6.0% | -29.2% | 8.9% | -3.3%
CN(Cc1ccco1)c1ncnc2ccc(-c3cccc(C#N)c3)cc12 | ? | -11.1% | · | 2.9% | ?
COc1ccc(-c2nnc(SCc3cc(C)ccc3C)n2N)cc1 | 22.4µM* | 7.6% | -7.7% | -4.3% | 2.9%
O=C1C=CC(=O)N1N(c1ccccc1)c1ccccc1 | 3.55µM* | -43.2% | 4.74µM* | ? | 31.6µM*
CC(C)OC(=O)Nc1ccc2nc(-c3cscn3)[nH]c2c1 | · | ? | · | ? | 20.2%
O=C(NCc1ccccc1)C(C1CC1)n1c(CSCCOc2ccccc2)nc2ccccc21 (configuration not stated) | · | · | -10.4% | · | ·
CC(C)C[C@H](NC(=O)c1nc[nH]c1C(=O)N(C)Cc1ccccc1)C(=O)OC(C)(C)C | 7.94µM* | -0.3% | 2.6% | -5.5% | 3.9%
COCCn1c(=O)c(-c2ccc(F)c(F)c2)nc2cncnc21 | -7.7% | -25.3% | · | 2.6% | -5.9%
O=C1OC(C2=CCCCC2)=NC12CC2 | ? | -11.8%[10 µM] | · | -2.1%[10 µM] | 14.3%
CC(=O)Nc1ccc(-c2ccnc3c2CC(C(=O)NCC2CCOCC2)O3)cc1 (configuration not stated) | · | · | -12.8% | · | ·
COc1ccccc1OCCn1cc(C(=O)c2ccco2)c2ccccc21 | ? | 38.0% | -3.6% | ? | 2.4%
Cc1c(/C=N/Nc2nc3ccccc3[nH]2)c2ccccc2n1C | · | 5.01µM* | -8.5% | ? | ?
O=C(N/N=C/c1ccc([N+](=O)[O-])cc1)c1ccc2nc[nH]c2c1 | 6.31µM* | 2.0% | ? | -13.1% | -8.1%
Cc1ccc([N+](=O)[O-])cc1NC(=S)NCCc1ccccc1 | · | 12.6µM* | -22.9% | ? | 11.5%
CCc1ccc(S(=O)(=O)N/N=C\c2ccc3c(c2)OCO3)cc1 | · | 2.3% | -10.5% | -8.6% | 3.4%
COc1cccc(C2CC(c3ccccc3OC)n3ncnc3N2)c1 (configuration not stated) | 14.4% | 0.8% | -4.4% | -12.0% | 1.3%
CC1=C(C(=O)N2CCCCCC2)CC(CC(=O)NC2CCCC2)C(=O)N1Cc1ccccc1 (configuration not stated) | · | · | 4.5% | · | ·
S=c1[nH]nc(-c2cc3c(s2)-c2ccccc2CC3)o1 | ? | 5.01µM* | 21.2µM* | 10µM* | ?
O=C(Nc1ccc2c(c1)OCCO2)c1ccc(Cl)c(S(=O)(=O)N2CCOCC2)c1 | 5.01µM* | ? | 0.6% | 16.5% | 11.6%
Cc1cccc(NC(=S)NC(=O)CCc2ccccc2)c1 | ? | 10µM* | -4.8% | ? | 1.6%
SMILES | ALDH1A1 inh | RORg inh | PLK1 PBD block | Gal4-VP16 FLuc | Sfp PPTase inh
CC(=O)C(C(c1ccccc1)N1CCCc2ccccc21)N1CCOCC1 (configuration not stated) | · | · | -0.8% | · | ·
COC(=O)c1ccc(CC(=O)c2c(C)cc(O)cc2O)o1 | 28.2µM* | 11.2µM* | -20.0% | ? | 39.8µM*
S=c1[nH]nc(C2CCCCC2)n1/N=C/C=C/c1ccccc1 | 2.6% | 0.891µM* | ? | 6.31µM* | -1.9%
O=c1[nH][nH]c2c1[C@H](c1ccccc1)O[C@H](C1CCCCC1)C2 | · | · | 11.9µM* | · | ·
COc1ccc(/C(=C\C(=O)O)c2nccc3cc(OC)c(OC)cc23)cc1OC | -3.1% | -6.9% | · | -1.4% | -12.0%
COc1ccc(C(NC(=O)/C=C/c2ccco2)c2ccc(OC)cc2)cc1 | ? | 9.9% | ? | ? | 25.1µM*
O=C(c1ccco1)N1CCC2(CCCN(Cc3ccncc3)C2)CC1 | ? | -22.4% | · | -8.1% | -5.3%
CCOc1cc(/C=C2\SC(=N)N(c3nonc3N)C2=O)ccc1OCC(N)=O | -18.2% | ? | -4.3% | -6.6% | -16.4%
C#CCN1CCc2onc(-c3ccc(Br)cc3)c2C1=O | · | · | -2.6% | · | ·
COc1cc(S(=O)(=O)NCc2ccccn2)ccc1Cl | · | ? | 23.8µM* | 3.2% | 6.8%
Cc1cccc(NC(=O)CN2NS(=O)(=O)c3ccccc3C2=O)c1 | 10µM* | ? | 0.2% | 14.3% | 20.9%
O=S(=O)(c1cccc(C(F)(F)F)c1)N1CCC(c2cc(-c3cccc4ccccc34)n[nH]2)CC1 | -5.4% | -11.9% | 18.9µM* | -8.2% | 11.6%
O=C(O)Cc1cc2ccccc2nc1C(=O)O | ? | -4.4% | · | -20.0% | 79.4µM*
O=C(/C=C/c1ccco1)NCC1CCCO1 (configuration not stated) | 22.4µM* | 2.4% | -12.9% | 24.8% | -70.2%
CC(=O)Oc1ccc(N2C(=O)C3C4C=CC(C5CC45)C3C2=O)cc1[N+](=O)[O-] (configuration not stated) | 6.31µM* | 5.1% | -11.9% | ? | 56.2µM*
Cc1ccc(NC(=O)c2cc(-c3ccc(F)cc3)on2)cc1C | -0.5% | 10.7% | 23.8µM* | -0.7%[10 µM] | 23.8%
COc1ccccc1C(=O)NC(=S)Nc1ccc(NC(=O)c2cccs2)cc1 | -4.2% | 6.4% | -4.3% | -17.4% | ?
O=C1N2CCCc3cccc(c32)C12Nc1ccccc1S2 (configuration not stated) | 14.1µM* | 16.1% | 23.8µM* | 17.0% | 50.1µM*
O=C(CCCn1c(=S)[nH]c2cc3c(cc2c1=O)OCO3)N1CCN(c2ncccn2)CC1 | 3.5% | 15.8µM* | -2.4% | -20.9% | -17.9%
NC(CCc1ccccc1)c1csc(NC(=O)Nc2cccc(C(F)(F)F)c2)n1 (configuration not stated) | · | · | -7.1% | · | ·
CC(C)Nc1nc(Cl)nc(N(C#N)CN2C(=O)c3ccccc3C2=O)n1 | ? | -31.0% | ? | 0.8% | -10.8%
O=c1[nH]cc(CCCc2ccccc2)c(=O)[nH]1 | · | · | -2.9% | · | ·
Cc1nc(NCCNC(=O)c2ccco2)c2c(C)c(C)sc2n1 | 14.1µM* | 44.8% | -10.7% | 2.6% | -5.8%
O=C1NC[C@@H](CCCCN2C[C@H](Cc3ccc(O)cc3)N(Cc3ccccc3)C(=O)C2=O)N(Cc2ccccc2)C1=O | · | · | 0.1% | · | ·
COc1ccc(NC(=O)CC2Sc3ncnn3C2=O)cc1 (configuration not stated) | 0.398µM* | ? | ? | ? | 44.7µM*
NC(=O)c1ncn([C@@H]2O[C@H](CO)[C@@H](O)[C@H]2O)c1N | · | -11.2% | · | 1.9% | -18.5%
